Test results: the supplement of paper PMC4894684
Structures can show the parent of a compound that is named as a salt. ± gives the standard deviation of the averaged measurements.

tested on: Toxoplasma gondii RH (in HFF); test: parasite growth relative to the screen mean (all compounds = 100%); higher = less inhibition of parasite growth; details: 5 µM; 72 h; oxygen 21 %
Outline: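 Each value is parasite growth expressed against the screen mean, averaged over two screens, where the mean of all compounds = 100%. The screen used 5 µM final compound on confluent human foreskin fibroblasts infected with RH β-Gal–GFP Toxoplasma (MOI 1:5) within 2 h and grown 72 h at 21% O2. Parasite number was measured by a CPRG β-Gal assay against in-plate standard curves.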

| Compound | parasite growth [%] |
| --- | --- |
| COc1ccc(-n2[nH]c3c4c(ncc3c2=O)CCCCC4)cc1 | 105 ± 28 |
| Nc1ncnc2nc(-c3ccc(N4CCOCC4)nc3)cc(-c3cccc(Br)c3)c12 [ABT 702 dihydrochloride] | 100 ± 9.5 |
| CC1=C(C(=O)OCCN(Cc2ccccc2)c2ccccc2)C(c2cccc([N+](=O)[O-])c2)C(P2(=O)OCC(C)(C)CO2)=C(C)N1 (centres undefined) [Efonidipine hydrochloride monoethanolate] | 58 ± 3.9 |
| CN(C)C(=O)C(CCN1CCC(O)(c2ccc(Cl)cc2)CC1)(c1ccccc1)c1ccccc1 [Loperamide hydrochloride] | 20.6 ± 19 |
| CC(C)NCC(O)COc1ccccc1-n1cccc1 (centres undefined) [Isamoltane hemifumarate] | 97 ± 39 |
| CCOC(=O)[C@@H](C)Oc1cccc2c(=O)n(CC(=O)Nc3ccc4c(c3)OCCO4)ccc12 | 118 ± 12 |
| O=C1CC2(CCCC2)CC(=O)N1CCCCNCC1COc2ccccc2O1 (centres undefined) | 156 ± 5.8 |
| NC(=O)c1cccc(N)c1 [3-Aminobenzamide] | 129 ± 30 |
| CNS(=O)(=O)Cc1ccc2[nH]cc(CCN(C)C)c2c1 [Sumatriptan succinate] | 76.2 ± 11 |
| CN1CCN2c3ncccc3Cc3ccccc3C2C1 (centres undefined) [Mirtazepine] | 92.3 ± 34 |
| O=C(Nc1ccccc1)c1cc([N+](=O)[O-])ccc1Cl | 103 ± 18 |
| CCn1c(=O)[nH]c2cc(Cl)c(Cl)cc21 | 89.8 ± 61 |
| CN(C)CCC1(c2ccc(Cl)cc2)Cc2ccccc2C(=O)O1 (racemic) [(±)-AC 7954 hydrochloride] | 98.7 ± 67 |
| CN(N=O)C(=O)N[C@@H](C=O)[C@@H](O)[C@H](O)[C@H](O)CO [Streptozocin] | 137 ± 5.8 |
| CC1CCN(CC[C@H]2CCCN2S(=O)(=O)c2cccc(O)c2)CC1 | 120 ± 15 |
| CC(=O)N1CCN(C)CC1 [1-Acetyl-4-methylpiperazine hydrochloride] | 109 ± 40 |
| COc1ccc(NC(=O)c2cc(OCCCN(C)C)nn2Cc2ccccc2)cc1 [CFM 1571 hydrochloride] | 106 ± 4.8 |
| O=C(O)c1ccccc1Nc1cccc(OCc2ccc3ccccc3n2)c1 [SR 2640 hydrochloride] | 135 ± 9.3 |
| CCOCC(O)COc1ccc(NC(=O)CC[S+](C)C)cc1 (centres undefined) [Suplatast tosylate] | 75 ± 16 |
| Nc1nc2c(cnn2CCc2ccccc2)c2nc(-c3ccco3)nn12 | 100 ± 39 |

| Compound | parasite growth [%] |
| --- | --- |
| Cc1cc(C)c(/C=C2\C(=O)Nc3ccccc32)[nH]1 | 198 ± 12 |
| OC(CN1CCC(Cc2ccc(F)cc2)CC1)c1ccc(Cl)cc1 (centres undefined) [Eliprodil] | 93.6 ± 21 |
| CC1(C)CC(=O)C(C2C3=C(CC(C)(C)CC3=O)Oc3ccccc32)C(=O)C1 (centres undefined) | 127 ± 18 |
| O=C(Nc1ccc([N+](=O)[O-])cc1O)Nc1ccccc1Br | 107 ± 21 |
| CC1(C(=O)O)NCCc2cc(O)c(O)cc21 (centres undefined) [Salsolinol-1-carboxylic acid] | 104 ± 22 |
| Clc1ccc(CCCOCCCN2CCCCC2)cc1 | 45.7 ± 21 |
| O=C(c1ccc(F)cc1)C1CCN(CCCCc2ccccc2)CC1 [4-(4-Fluorobenzoyl)-1-(4-phenylbutyl)-piperidine oxalate] | 110 ± 7.6 |
| CCc1cc(Cl)c(OC)c(C(=O)NC[C@@H]2CCCN2CC)c1O [Eticlopride hydrochloride] | 106 ± 11 |
| CCC(=O)NC1Cc2ccccc2C(c2ccccc2)C1 (centres undefined) | 73.8 ± 18 |
| Cc1nc2sccn2c(=O)c1CCN1CCC(=C(c2ccccc2)c2ccc(F)cc2)CC1 | 106 ± 24 |
| Cc1cc(/C(=C/Nc2ccc(Cl)cc2)C(=O)Nc2ccc(Cl)cc2)on1 | 139 ± 40 |
| Oc1cc(O)cc(/C=C/c2ccc(O)c(O)c2)c1 [Piceatannol] | 145 ± 42 |
| Cc1cc(C)c(S(=O)(=O)Nc2cccc(C(F)(F)F)c2)c(C)c1 | 169 ± 30 |
| O=C(CCCCCN1C(=O)c2cccc3cccc(c23)C1=O)NO [Scriptaid] | < 0 |
| Oc1nc(-c2ccc(C(F)(F)F)cc2)nc2c1CSCC2 | 136 ± 21 |
| CCOc1ccc(Nc2nc(-c3c(C)nc4ccccn34)cs2)cc1 | 127 ± 44 |
| COc1ccc2c(c1OC)C(=O)O[C@@H]2[C@H]1c2c(cc3c(c2OC)OCO3)CCN1C [Noscapine hydrochloride] | 129 ± 27 |
| COc1cc(NC(=O)c2ccccn2)ccc1Cl | 91.2 ± 30 |
| CC(C)C(=O)c1c(C(C)C)nn2ccccc12 [Ibudilast] | 75.7 ± 12 |
